Test results: the OligoGym collection

Target: KLHL20
Assay: pooled miR-30 sensor sort-seq; sequence = guide strand
Conditions: shRNA
Further: reference of the scale not given here.

Row | Sequence | sensor-assay potency score (higher = more potent)
1 | TCTCCTGTAAACATAGCTCGGA | -0.114
2 | TAATTGAGGACGTCTTTCCTGA | 0.0524
3 | TTGTTCTTCACTGCGAACGTTT | -0.688
4 | TACAGCATAGATCATGTCCTGA | 0.298
5 | TTCTTCATCACTTTTGATGAGG | -0.804
6 | TACATTTTGCATACCTACCTTT | -0.113
7 | TTGTTTGTATAAAAGAACCAAG | -1.24
8 | TTTGTCTATGAATACAATGAGG | -1.57
9 | TATGTTGGGTGAACTTGTCTGC | 0.299
10 | TTGAAAATTATTGTGCATCTTG | -0.295
11 | TTGAACACTTGTTCTTCACTGC | 0.569
12 | TCATCTACCAAGTCTCTGCATT | -0.755

Target: KLHL24
Assay: as above
Conditions: shRNA

Row | Sequence | sensor-assay potency score (higher = more potent)
13 | TATGAATAGTCACACAGCCATG | -1.71
14 | TTCAACTGGATCGTAACAGTAT | -0.312
15 | TATTTTTCTATCTCCTACCTAA | 0.015
16 | TTACAGGATCGTAGCACTCAGT | -1.07
17 | TATCTATGAATAGTCACACAGC | -1.1
